Consider 29 compounds from PubChem BioAssay (Tox21).

Where “and” joins values, the source holds several entries; their conditions need not be identical. Equal entries are not always repeated. Records with an inconclusive call do not appear. A number with no mark means an inactive call. Calls of active or inactive are those of the source. Calls follow the shape of the dose curve; as a rule, active = well fitted cell-killing curve with a large enough effect in the repeat runs; inconclusive = weak or mixed curves; inactive = no such curve, though single readings can be large or run the other way.
% is scaled to controls: 0 for no effect and ±100 for the full control effect; potency is read from the fitted curve at half-maximal effect.

The test in a line: qHTS assay to identify small molecule antagonists of the peroxisome proliferator-activated receptor delta (PPARd) signaling pathway - cell viability counter screen (AID 743213). Also: nearly all actives have a fitted effect of over 50% in size. To be noted: PPARd-bla HEK293H viability, CellTiter-Glo luminescence, 17 h; series mostly up to 62 µM; viability change, negative = cytotoxic: at the top concentration. A digest of the protocol: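 Same-well viability: cells pre-incubated 5 h, dosed with compound plus 300 nM L165041, kept 17 h at 37 C, FRET substrate 2 h RT, then CellTiter-Glo 30 min RT and luminescence.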
On the technique in general: qHTS replaces the single test concentration by a dilution series.
On to `CN(C)c1ccc(C(=C2C=CC(=[N+](C)C)C=C2)c2ccccc2)cc1`, for which the Potency was 490 nM (active) and 3.35 µM (active).

As for `CC1=C(C=O)C(C)(C)CC=C1`, the “viability change, negative = cytotoxic” value was 1.29% [at 80.4 µM].

`CC(C)CCOCc1ccccc1`: the “viability change, negative = cytotoxic” value was 19.3%.

On to `CC(C)(C)c1ccccc1`, for which the “viability change, negative = cytotoxic” value was 11.2%.

`CC(C)(C)NCC(O)c1cc(O)cc(O)c1` (centres undefined): the “viability change, negative = cytotoxic” value is 1.35%.

With `Cc1cc(C2(c3cc(C)c(O)cc3C)OS(=O)(=O)c3ccccc32)c(C)cc1O`, the Potency entry is “inactive”.

Consider `CC(C)(C)c1ccc(O)c(C(C)(C)C)c1`, for which the Potency was 38.7 µM (active) and 49 µM (active).

Turning to `CCCCC/C=C/CC1CC(=O)OC1=O` (centres undefined), the “viability change, negative = cytotoxic” value was 8.5%.

`CC(=O)CC(C)=O`: the “viability change, negative = cytotoxic” value is 1.98% [at 80.4 µM].

For `O`, the Potency result was “inactive”.

For `O=C(O[C@@H]1Cc2c(O)cc(O)cc2O[C@@H]1c1cc(O)c(O)c(O)c1)c1cc(O)c(O)c(O)c1`, the Potency result is “inactive”.

As for `Nc1cc(Cl)c(-c2cc(Cl)c(N)cc2Cl)cc1Cl`, the Potency was 24.5 µM (active).

As to `O=C1OC2(c3ccc(O)cc3Oc3cc(O)ccc32)c2ccccc21`, the Potency result was “inactive”.

In the case of `Nc1ccc2cc3ccccc3cc2c1`, the Potency result was “inactive”.

In the case of `CCC(C)(C)C(=O)O[C@H]1C[C@@H](C)C=C2C=C[C@H](C)[C@H](CC[C@@H]3C[C@@H](O)CC(=O)O3)[C@H]21`, the Potency result is “inactive”.

With `O=C(Nc1ccccc1SSc1ccccc1NC(=O)c1ccccc1)c1ccccc1`, the Potency is 12.4 µM (active) and 11 µM (active).

For `CC(C)(C)NC(=O)[C@@H]1CN(Cc2cccnc2)CCN1C[C@@H](O)C[C@@H](Cc1ccccc1)C(=O)N[C@H]1c2ccccc2C[C@H]1O`, the Potency entry is “inactive”.

Turning to `CCCCCCCCCCCCCCCCCl`, the “viability change, negative = cytotoxic” value was 18.9% [at 28.9 µM].

As to `CCC(CO)(CO)COCC(CC)(CO)CO`, the “viability change, negative = cytotoxic” value is -0.434%.

Take `c1cc(C(c2ccc(OCC3CO3)cc2)C(c2ccc(OCC3CO3)cc2)c2ccc(OCC3CO3)cc2)ccc1OCC1CO1` (centres undefined): the Potency entry is “inactive”.

For `CC(C)(c1ccccc1)c1ccc(Nc2ccc(C(C)(C)c3ccccc3)cc2)cc1`, the “viability change, negative = cytotoxic” value is 4.45%.

On to `CCN(CC)c1ccc2c(C)cc(=O)oc2c1`, for which the Potency entry is “inactive”.

Turning to `CCCCCCCCCCCCCC[P+](CCCC)(CCCC)CCCC`, the Potency was 7.72 µM (active) and 11 µM (active).

For `CC(N)=O`, the “viability change, negative = cytotoxic” value was -7.9% [at 226 µM].

For the compound `O=C1NCC2(CCN(CCc3ccccc3)CC2)O1`, the “viability change, negative = cytotoxic” value was -5.59%.

In the case of `NCCO`, the “viability change, negative = cytotoxic” value was -22.5%.

Take `CNCCC(Oc1ccc(C(F)(F)F)cc1)c1ccccc1` (centres undefined): the Potency was 17.2 µM (active) and 21.1 µM (active).

With `O=C(Oc1ccccc1)c1ccccc1O`, the Potency entry was “inactive”.

Consider `CC(C(O)c1ccc(O)cc1)N1CCC(Cc2ccccc2)CC1` (centres undefined), for which the “viability change, negative = cytotoxic” value was -2.82%.
